From PubChem BioAssay AID720610 (Broad Institute, 2013)
Inconclusive results are not listed. Activity calls are given as the source filed them.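 How the source made its calls: active means compounds whose fitted half-maximal signal loss occurs at or below twice the top dose at every exposure time; inconclusive means exposure times disagree on the call; inactive means the rest.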

Assay: cytotoxicity in HeLa cells, metabolic dye – Alamar Blue fluorescence, 8-48 h, dry powder, mechanism study for HRAS target identification, late-stage follow-up (AID 720610)

Cc1onc(C(=O)N2CCN(C(c3ccncc3)c3ccncc3)CC2)c1[N+](=O)[O-]
outcome: inactive

CCC(=O)N(c1ccc(OC)c(Cl)c1)C(C(=O)NCCc1ccccc1)c1cccs1 (configuration not stated)
outcome: inactive
